Results from PubChem BioAssay AID588664 (The Scripps Research Institute Molecular Screening Center, 2011).
Hit rate of the full screen: of about 360,000 compounds, about 1,400 (0.39%) were called active. The entries come from a sample that favours actives as a whole. Values without a mark were called inactive. No stated cut-off is given here; in the data, active means inhibition above about 5% (passing the limit was not always enough); inactive means the rest.

Biological target: Tyrosine-protein kinase ABL1 (Homo sapiens) + Ras and Rab interactor 1 (Homo sapiens) (UniProt P00519+Q13671)
Assay: disruptors of human Abl and Rin1 association – biochemical, TR-FRET, primary screen (AID 588664)
Settings: TR-FRET Rin1/Abl binding, at 7.35 µM, stronger effect = higher value

Tyrosine-protein kinase ABL1 (Homo sapiens) + Ras and Rab interactor 1 (Homo sapiens), sequence (P00519 whole entry, looked up): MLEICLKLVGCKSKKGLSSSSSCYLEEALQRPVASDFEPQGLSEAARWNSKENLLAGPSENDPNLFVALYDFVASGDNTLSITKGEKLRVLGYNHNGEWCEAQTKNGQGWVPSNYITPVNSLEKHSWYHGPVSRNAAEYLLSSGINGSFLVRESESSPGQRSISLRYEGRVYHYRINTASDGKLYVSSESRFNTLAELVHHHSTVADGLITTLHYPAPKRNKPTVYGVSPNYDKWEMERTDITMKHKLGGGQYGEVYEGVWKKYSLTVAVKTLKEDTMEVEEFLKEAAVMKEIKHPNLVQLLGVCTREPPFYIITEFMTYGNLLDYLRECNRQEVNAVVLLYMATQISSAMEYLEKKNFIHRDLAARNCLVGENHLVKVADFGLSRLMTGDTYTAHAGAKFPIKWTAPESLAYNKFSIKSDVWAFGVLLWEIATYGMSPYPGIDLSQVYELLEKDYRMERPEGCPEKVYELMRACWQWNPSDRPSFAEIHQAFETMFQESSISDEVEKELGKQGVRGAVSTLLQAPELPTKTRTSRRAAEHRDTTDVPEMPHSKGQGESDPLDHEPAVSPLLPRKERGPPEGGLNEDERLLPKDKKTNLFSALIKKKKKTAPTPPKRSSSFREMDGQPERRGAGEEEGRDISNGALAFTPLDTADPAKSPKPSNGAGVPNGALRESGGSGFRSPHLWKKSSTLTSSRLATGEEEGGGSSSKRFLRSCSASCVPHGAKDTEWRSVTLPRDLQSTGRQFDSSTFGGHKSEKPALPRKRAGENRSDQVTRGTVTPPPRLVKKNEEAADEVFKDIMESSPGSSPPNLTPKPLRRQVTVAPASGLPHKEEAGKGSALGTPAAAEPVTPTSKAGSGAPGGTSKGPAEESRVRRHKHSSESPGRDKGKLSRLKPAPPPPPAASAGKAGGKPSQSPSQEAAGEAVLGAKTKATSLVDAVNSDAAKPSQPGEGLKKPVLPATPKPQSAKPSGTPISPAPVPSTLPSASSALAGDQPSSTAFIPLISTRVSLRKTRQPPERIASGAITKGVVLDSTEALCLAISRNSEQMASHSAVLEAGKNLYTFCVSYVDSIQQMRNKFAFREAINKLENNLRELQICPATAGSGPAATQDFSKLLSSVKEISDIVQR
Tyrosine-protein kinase ABL1 (Homo sapiens) + Ras and Rab interactor 1 (Homo sapiens), sequence (Q13671 whole entry, looked up): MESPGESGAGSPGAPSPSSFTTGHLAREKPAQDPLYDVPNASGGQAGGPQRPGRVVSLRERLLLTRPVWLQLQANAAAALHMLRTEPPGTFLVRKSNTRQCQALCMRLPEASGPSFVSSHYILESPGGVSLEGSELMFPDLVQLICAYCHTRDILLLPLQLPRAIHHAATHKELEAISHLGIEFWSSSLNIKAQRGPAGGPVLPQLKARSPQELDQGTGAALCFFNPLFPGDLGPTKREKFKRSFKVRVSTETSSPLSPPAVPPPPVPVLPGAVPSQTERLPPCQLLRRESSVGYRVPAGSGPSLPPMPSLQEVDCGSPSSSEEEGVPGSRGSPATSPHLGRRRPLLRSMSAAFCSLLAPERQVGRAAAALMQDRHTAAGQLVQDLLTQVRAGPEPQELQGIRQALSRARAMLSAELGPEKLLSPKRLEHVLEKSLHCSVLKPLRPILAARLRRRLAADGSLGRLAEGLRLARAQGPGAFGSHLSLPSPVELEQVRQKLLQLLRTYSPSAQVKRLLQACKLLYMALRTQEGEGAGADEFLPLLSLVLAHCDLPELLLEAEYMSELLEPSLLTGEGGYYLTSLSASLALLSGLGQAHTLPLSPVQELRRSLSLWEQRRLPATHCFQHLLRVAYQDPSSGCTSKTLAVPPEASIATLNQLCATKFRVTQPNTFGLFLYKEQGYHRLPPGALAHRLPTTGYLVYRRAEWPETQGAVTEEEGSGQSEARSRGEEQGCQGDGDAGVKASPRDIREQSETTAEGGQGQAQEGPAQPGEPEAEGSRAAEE

Row | Structure (SMILES) | inhibition
1 | CCOC(=O)N1CCC(c2cc(=O)n(-c3ccccc3)[nH]2)CC1 | 11.4% (active)
2 | CCOC(=O)CN1CCC(c2ccccc2)CC1 | 1.17%
3 | O=C(c1cn(-c2ccccc2)nc1-c1cc2ccccc2oc1=O)N1CCOCC1 | 8.23% (active)
4 | CN(C(=O)c1cccc(NC(=O)Cc2cccc(NC(=O)C3CCCN(C(=O)C4CC4)C3)c2)c1)C1CCC1 (stereo not drawn) | 1.65%
5 | O=C(COC(=O)c1ccccc1F)Nc1cc(S(=O)(=O)N2CCOCC2)ccc1N1CCCC1 | 0.95%
6 | CCOC(=O)CN(C(=O)COc1nc(C)cc(C)c1C#N)c1ccc(Cl)cc1 | 6.34% (active)
7 | N#C/C(=C\N1CCOCC1)S(=O)(=O)c1ccc(Cl)cc1 | 0.04%
8 | CCOC(=O)Cc1ncccc1C(=O)Nc1ccc(OC(F)(F)F)cc1 | -0.49%
9 | CC(C)CNC(=O)CC(c1ccccc1)c1c(O)ccc2ccccc12 (stereo not drawn) | -0.65%
10 | CCc1nnc(NC(=O)C2CCN(C(=O)c3ccccc3C)CC2)s1 | -1.24%
11 | CN(C)C=NC(=O)c1cccn1-c1ncc(C(F)(F)F)cc1Cl | 1.65%
12 | CCN1CCN(c2cc3nc(C)n(Cc4ccccc4)c(=O)c3cc2NC(=O)c2ccccc2F)CC1 | -0.45%
13 | COc1ccc(C(CNC(=O)c2cc3c(s2)CCCC3)N2CCOCC2)cc1 (stereo not drawn) | -1.94%
14 | COCCNC(=O)COc1ccc(N(C)S(=O)(=O)c2ccc3ccccc3c2)cc1 | 1.04%
15 | COc1ccc(NC(=O)C2CCC(CNS(=O)(=O)c3csc(C(N)=O)c3)CC2)cc1OC (stereo not drawn) | -0.76%
16 | O=C(CSc1nc(C2CC2)nc2ccccc12)Nc1cccc(O)c1 | -0.76%
17 | C[C@@H](NC(=O)[C@@H]1Cc2ccccc2CN1)C(=O)NC1CCCC1 | 0.01%
18 | COc1ccccc1C(=O)N1CCNC(=O)C1CC(=O)Nc1ccc(Cl)cc1 (stereo not drawn) | 4.11%
19 | Cn1nc([N+](=O)[O-])nc1Sc1ccc(C(C)(C)C)cc1 | -6.46%
20 | CC(=O)Nc1ccc(NC(=O)CN2C(=O)COc3ccc(S(=O)(=O)N4CCCCC4)cc32)cc1 | 2.56%
21 | O=C(C=CC(=O)Nc1ccc(F)cc1F)Nc1ccc(F)cc1F | -1.65%
22 | Cc1ccccc1-c1nnc(SCC(=O)NCc2ccc3c(c2)OCO3)n1C | 0.29%

Row | Structure (SMILES) | inhibition
23 | O=C(CCNC(=O)c1ccc([N+](=O)[O-])cc1)NC1CCCCC1 | -2.29%
24 | Cc1c(CC(=O)N2CCN(C(=O)C3COc4ccccc4O3)CC2)c(=O)oc2c(O)c(O)ccc12 (stereo not drawn) | 9.84% (active)
25 | Cc1ccccc1CN1C[C@@H]2C[C@@H](c3ccc4nsnc4c3)N3CCC[C@@]23C1=O | 8.18% (active)
26 | CN(C)S(=O)(=O)c1ccc(N2CCCC2)c(C(=O)Nc2cccc(F)c2)c1 | 7.03%
27 | COC(=O)C1=C(N)Oc2c(oc(CO)cc2=O)C1c1c(F)cccc1Cl (stereo not drawn) | 1.15%
28 | C=C(Br)Cn1c(CCCC)nc2ccccc21 | -1.26%
29 | CCCn1c(N)c(C(=O)CSc2nnc(-c3cccnc3)n2-c2ccc(C)cc2C)c(=O)[nH]c1=O | 12.2% (active)
30 | CSc1ncnc2c1ncn2CCCNCc1ccco1 | -1.36%
31 | Cc1ccc(S(=O)(=O)C2(S(=O)(=O)c3ccc(C)cc3)CCCC2)cc1 | 1.29%
32 | CC(C)CCC(=O)Nc1cc(S(=O)(=O)N2CCOCC2)ccc1N1CCCC1 | -1.79%
33 | Cc1nc(CN2CCN(C(=O)CCc3nnc(Cc4c[nH]c5ccccc45)o3)CC2)cs1 | -2.84%
34 | COCCNc1ncnc2c1ncn2[C@H]1CN(Cc2ccc(OC)cc2)C[C@@H](CO)O1 | -1.27%
35 | CCOC(=O)C1=C(COC(=O)[C@H](C)NS(=O)(=O)c2ccccc2F)NC(=O)NC1C (stereo partly drawn) | 2.47%
36 | CCOc1ccc(N(CC)S(=O)(=O)c2cccc3nsnc23)cc1 | -2.8%
37 | CN(C(=O)c1ccc(NC(=O)Cc2cccc(NC(=O)C3CCN(C(=O)c4ccccc4)CC3)c2)cc1)C1CC1 | 16.1% (active)
38 | C=CCn1cc(C(=O)NCc2ccc(Cl)cc2)c(=O)c2cc(S(=O)(=O)N(CC)CC)ccc21 | 6.23% (active)
39 | Cc1cc(=O)n2nc(N3CCCC(C(=O)N4CCN(C)CC4)C3)sc2n1 (stereo not drawn) | 1.05%
40 | O=C(c1ccc(NS(=O)(=O)c2ccc3[nH]c(=O)[nH]c3c2)cc1)N1CCCCC1 | 2.64%
41 | Cc1ccc(-n2c(SCC(=O)NCc3ccc4c(c3)OCO4)nnc2-c2cccnc2)c(C)c1 | 8.97% (active)
42 | C=C1c2c(Cl)ccc(O)c2C(O)=C2C(=O)[C@]3(O)C(O)=C(C(N)=O)C(=O)[C@@H](N(C)C)[C@@H]3[C@@H](O)C12 (stereo partly drawn) | 20.6% (active)
43 | CCCCCN(C(=O)CCC(=O)OCCOc1ccc(OC)cc1)c1c(N)n(CCCC)c(=O)[nH]c1=O | 1.88%
44 | CCOc1ccc(S(=O)(=O)N2CCC(C(=O)OCc3ccc(OC)cc3)CC2)cc1 | 3.73%

Row | Structure (SMILES) | inhibition
45 | CCOc1ccc(NC(=O)CC2NCCNC2=O)cc1 (stereo not drawn) | 0.97%
46 | Cc1ccccc1C(=O)N1CCC(C(=O)Nc2ccc(S(=O)(=O)N(C)C(C)C)cc2)CC1 | 14.6% (active)
47 | Cc1nn(C)c(Cl)c1CN1CCC(Oc2ccc(C(=O)N3CCCC3)cc2)CC1 | -0.88%
48 | CC(C)(C)c1ccc(Cn2nnc3c(=O)[nH]c(C4CCCN(C(=O)c5ccco5)C4)nc32)cc1 (stereo not drawn) | 0.48%
49 | C=CCn1c2ccccc2c2nnc(SCc3[nH]c(=O)[nH]c3C(=O)CCCCC(=O)OCC)nc21 | 59.4% (active)
50 | CCCS(=O)(=O)Nc1c(C(=O)O)[nH]c2ccccc12 | 0.58%
51 | CCN(CC)CCCNC(=O)c1cn(C)c2ccc(S(=O)(=O)N(C)C3CCCCC3)cc2c1=O | 2.19%
52 | C=CCn1c(SCC(=O)CC(=O)OCC)nc2cc(C(=O)N3CCC(C(N)=O)CC3)ccc2c1=O | -1.96%
53 | Fc1cccc(Cl)c1COc1ccc(-c2nnco2)cc1 | 0.01%
54 | CCCC(=O)C1=C(N(C)c2ccccc2)CC(C)(C)C(C(=O)OC)C1=O (stereo not drawn) | 0.08%
55 | Cc1ccccc1N1CCN(C(=O)c2cccnc2)CC1 | 1.88%
56 | O=c1[nH]nc(Cc2ccccn2)c2ccccc12 | 1.04%
57 | C#CCN(N(C)c1ncc(C(F)(F)F)cc1Cl)S(=O)(=O)c1ccc2ccccc2c1 | 0.28%
58 | CCc1ccc(CNC(=O)C2CCN(c3nnc(C)c4c(C)n(-c5ccc(C)cc5)nc34)CC2)cc1 | -2.17%
59 | C#CCOCCOCCOCCNc1nc(N2CCN(C(=O)[C@H](Cc3ccc(O)cc3)n3cc(C(N)CC(C)C)nn3)CC2)nc(N2CCN(C(=O)[C@H](CCC(=O)O)n3cc(C(N)[C@H](C)CC)nn3)CC2)n1 (stereo partly drawn) | 2.63%
60 | CCOC(=O)c1cn[nH]c1NC(=S)Nc1ccccc1 | -0.64%
61 | CCCn1c(N)c(C(=O)CSc2nnc3n2CCCCC3)c(=O)[nH]c1=O | 6.59%
62 | Cc1sc2ncn(CC(=O)NCCN(C)C)c(=O)c2c1S(=O)(=O)N1CCC(C)CC1 | -2.5%
63 | Oc1c(CN2CCN(c3ccc(F)cc3)CC2)cc(Cl)c2cccnc12 | 5.47% (active)
64 | C[C@@H]1CN([C@H](C)CO)S(=O)(=O)c2ccc(C#C[C@@H](C)O)cc2O[C@@H]1CN(C)Cc1ccc(-c2ccccc2)cc1 | 36.5% (active)
65 | CSc1ncnc2c1ncn2CC(=O)C1CCC2C3CCC4=CC(=O)CCC4(C)C3CCC12C (stereo not drawn) | 13.2% (active)
66 | O=C1CC2(CCCCC2)Oc2ccc(OCC(=O)N3CCOCC3)cc21 | -3.03%

Row | Structure (SMILES) | inhibition
67 | COc1cc(CNc2ncnc3c2ncn3[C@H]2CN(Cc3cccs3)C[C@@H](CO)O2)cc(OC)c1OC | 3.5%
68 | COC(=O)CN1C(C)=Nc2ccc(Br)cc2C1c1ccccc1 (stereo not drawn) | 0.76%
69 | O=C1CC(Cc2ccccc2)C(=O)N1c1ccc(Cl)cn1 (stereo not drawn) | -3.26%
70 | C[C@H](CO)N1C[C@H](C)[C@@H](CN(C)C(=O)C2CCCCC2)OCc2cnnn2CCCC1=O | -1.65%
71 | CN1CCN(C(CNS(=O)(=O)c2cccs2)c2cccnc2)CC1 (stereo not drawn) | 1.76%
72 | O=S1(=O)CC(N2CCN(c3ccccn3)CC2)CN1Cc1ccc(F)cc1 (stereo not drawn) | 1.04%
73 | C=CCNC(=O)c1ccccc1NC(=O)c1ccc(Cl)c(S(=O)(=O)Nc2cccc(C)c2C)c1 | 3.96%
74 | CCOc1ccccc1NC(=O)COc1ccc(S(=O)(=O)N2CCCC2)cc1 | 2.38%
75 | Cc1ccc(C2CC(c3cccc(C)c3)n3nc(N)nc3N2)cc1 (stereo not drawn) | -1.41%
76 | COc1ccc(CCC(=O)Nc2ccc(Cl)c(S(=O)(=O)N3CCOCC3)c2)cc1OC | 0.12%
77 | NC(=O)c1ccsc1NC(=O)COC(=O)Cc1n[nH]c(=O)c2ccccc12 | 1.63%
78 | Fc1ccc(-c2ccc(CNCc3ccccn3)o2)cc1Cl | -2.17%
79 | CCOC(=O)c1c(NC(=O)CN2C(=O)NC3(CCC(C)CC3)C2=O)sc(C)c1CC (stereo not drawn) | 0.02%
80 | Cc1cc(C)c(C=NNc2nc3c([nH]2)c(=O)n(C)c(=O)n3C)c(C)c1 | 4.38%
81 | COC(=O)c1ccc(COC(=O)C2CCN(S(=O)(=O)c3c(Cl)cccc3Cl)CC2)o1 | 15.2% (active)
82 | NC(=O)C[C@@H]1NC(=O)CNC(=O)c2cc([N+](=O)[O-])cc(I)c2NCCC(C(N)=O)NC1=O (stereo partly drawn) | -0.35%
83 | COc1cc(C(=O)N/C(=C\c2cn(C)c3ccccc23)C(=O)N2CCOCC2)cc(OC)c1OC | 3.65%
84 | CNC(=S)NNC(=O)c1ccc(N(C)C)cc1 | 0.47%
85 | Nc1nc2n(n1)C(c1ccco1)CC(c1ccc(Cl)c(Cl)c1)N2 (stereo not drawn) | 6.57% (active)
86 | COc1cc2c(cc1O)C(SC)=NC(C)(C)C2 | 2.88%
87 | c1ccc(Cc2nn3c(Cn4cnc5ccccc54)nnc3s2)cc1 | 6.72%
88 | CC1(C)C=Cc2c(ccc3c2OC[C@@H](c2ccc(O)cc2O)C3)O1 | -2.38%
